An excerpt weighted towards active compounds, which were near 2.3% of everything screened.
GLD-1 RNA inh: GLD-1-TGE RNA interaction inhibition (C. elegans); Q17339; purified GLD-1 + fluorescein TGE RNA, fluorescence polarization; AID 2280; inhibition, % at 5.96 µM; hit rate 0.44% among 320,000;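 active = percent inhibition above a per-plate cutoff, the plate mean of test compounds plus 3 SD, cut at about 30% in these data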
Mcl1-Bid inh: disrupts binding of human Mcl-1 to Bid peptide; inhibition, % at 21.7 µM; Q07820; TR-FRET Mcl-1/Bid-Dy647 peptide binding, 1536-well; hit rate 0.97% among 220,000;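 active = compounds that cut the binding signal by more than half at the single screening dose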;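 note: His-tagged Mcl-1 with europium anti-His antibody binding Bid BH3 peptide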
Target sequence (Q07820 whole entry, looked up): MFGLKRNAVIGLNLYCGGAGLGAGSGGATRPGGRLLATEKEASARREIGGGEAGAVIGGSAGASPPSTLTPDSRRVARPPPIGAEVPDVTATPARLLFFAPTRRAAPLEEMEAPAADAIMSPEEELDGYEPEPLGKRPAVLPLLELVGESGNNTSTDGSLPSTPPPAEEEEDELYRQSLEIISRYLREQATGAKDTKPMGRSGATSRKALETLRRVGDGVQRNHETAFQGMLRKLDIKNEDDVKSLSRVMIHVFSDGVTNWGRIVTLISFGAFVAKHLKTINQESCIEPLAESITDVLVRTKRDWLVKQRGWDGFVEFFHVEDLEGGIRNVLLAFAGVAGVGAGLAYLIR
Bcl-xL primary: Bcl-xL (human) inhibition. GST-Bcl-xL / FITC-Bim BH3 peptide fluorescence polarization. inhibition, % at 10.9 µM. hit rate 0.7% among 320,000. AID 2129;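 active = inhibition above the mean of all tested compounds plus 3 SD, cutoff set per campaign, cut at about 30% in these data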;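 note: inhibitors lower millipolarization by displacing the labeled peptide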
Target sequence (Q07817 whole entry, looked up): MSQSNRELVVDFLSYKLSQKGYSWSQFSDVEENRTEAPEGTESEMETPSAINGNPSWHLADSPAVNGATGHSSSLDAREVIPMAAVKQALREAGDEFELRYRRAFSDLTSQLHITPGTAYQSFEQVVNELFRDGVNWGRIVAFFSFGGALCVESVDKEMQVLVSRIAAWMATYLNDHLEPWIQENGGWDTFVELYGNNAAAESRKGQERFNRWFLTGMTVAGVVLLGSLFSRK
MCL1 BIM primary: disrupts human MCL1 binding to BIM-BH3 peptide; Q07820; GST-MCL1 / FITC-Bim-BH3 fluorescence polarization; inhibition, % at 10.9 µM; hit rate 0.68% among 320,000;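 active = inhibition above the mean inhibition of all tested compounds plus 3 SD, set per campaign, cut at about 40% in these data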;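 note: higher means more loss of mP so more displacement of Bim peptide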
Mcl-1 Bim block: human Bim-Mcl-1 interaction inhibition; inhibition, % at 10 µM; Q07820; hit rate 0.1% among 190,000; Bead-based flow cytometry, Bim peptide-Mcl-1 binding; in the data active = inhibition above about 40%
Mcl1 Noxa PPI: Mcl-1/Noxa interaction inhibition; Q07820; TR-FRET Mcl-1/Noxa peptide binding, 2 h; AID 1022; hit rate 1.5% among 220,000; inhibition, % at 21.7 µM;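 active = compounds that cut the protein-peptide binding signal by more than 50% relative to plate controls in a single-dose test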;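 note: His-tagged Mcl-1 with rhodamine Noxa BH3 peptide and terbium anti-His antibody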
Numbers stand for hits; – = inactive; · = no result shown.

SMILES	GLD-1 RNA inh	Mcl1-Bid inh	Bcl-xL primary	MCL1 BIM primary	Mcl-1 Bim block	Mcl1 Noxa PPI
CN(C)c1ccc(NC(=O)C2CCCN(S(=O)(=O)c3ccccc3)C2)cc1 (centres undefined)	–	–	–	–	–	69
CCc1nc2oc3cc(OC)ccc3c(=O)c2c(=O)n1Cc1ccccc1	–	–	–	–	–	–
C/C(=N\NC(=O)c1cccc(N/N=C(\C)c2ccco2)c1)c1ccco1	·	–	·	·	–	84
CCC1=C/C(=C/N(C)c2ccccc2)C(=O)S1	–	–	31	–	–	–
O=c1[nH]c(=O)n(C2OC(CO)C(O)C2O)cc1Br (centres undefined)	–	·	–	–	·	·
COc1ccc(OC)c(/C=N/N(C)c2ccccc2)c1	–	–	–	–	–	–
CN1CCc2c(sc(NC(=O)C3CCN(S(=O)(=O)c4cccs4)CC3)c2C(N)=O)C1	–	·	–	–	·	·
CCCCn1c(N)c(N(CC(C)C)C(=O)c2cc(S(=O)(=O)N3CCOCC3)ccc2Cl)c(=O)[nH]c1=O	–	·	–	–	·	·
O=C(COc1ncnc2sccc12)Nc1ccc2c(c1)OCCO2	–	–	–	–	–	–
Cc1ccc(C(=O)Nc2ccc(N3CCCC3)cc2)cc1	–	–	–	–	–	77.5
Cc1ccccc1-n1c(SCC(=O)N/N=C/C=C/c2ccccc2[N+](=O)[O-])nc2ccccc2c1=O	–	–	–	–	–	63
CC1c2cccn2CCN1S(=O)(=O)c1ccc(F)cc1 (centres undefined)	–	·	–	–	·	·
C=CCn1c(SCC(=O)Nc2ccc(-c3nc4ccc(C)cc4s3)cc2)nnc1-c1ccncc1	–	–	–	–	–	63
Cc1sc2nc(COC(=O)c3cccc(S(=O)(=O)N(C)c4ccccc4)c3)[nH]c(=O)c2c1C	–	–	39	–	–	–
O=C(OC1CCCCC1)c1ccc2c(c1)C1C=CCC1C(C(=O)O)N2 (centres undefined)	·	98	·	·	–	108
O=C(O)CCCCCN1C(=O)/C(=C\c2ccc(-c3ccc(Cl)cc3)o2)SC1=S	–	90	–	–	·	105
Cn1cc(/C=N/NC(=O)c2cccc([N+](=O)[O-])c2)c2ccccc21	–	–	–	–	–	–
Cc1c(NC(=O)c2cc(-c3ccccc3)nc3ccccc23)c(=O)n(-c2ccccc2)n1C	–	·	·	·	·	·
CC(C)Oc1ccc(C(CC(=O)O)Cc2ccccc2)cc1 (centres undefined)	–	·	–	–	·	·
Cc1ccc(CNC(=O)/C=C/c2ccc(Br)o2)cc1	–	–	–	–	–	–
CC(=O)C1=C(c2ccccc2)NC(=S)NC1c1cc(Cl)c(OC(C)C)c(Cl)c1 (centres undefined)	–	–	–	–	–	–
Cn1c(=O)c(C(=O)COC(=O)c2cc(-c3ccco3)nc3ccccc23)c(N)n(Cc2ccccc2)c1=O	–	–	–	–	–	96
CC(C)(C)[C@@H]1COC(=O)[C@@H](Cc2ccc(F)cc2)C/C=C\C[C@H](CC(=O)N(CCO)Cc2ccccc2)C(=O)N1	–	·	·	·	·	·
COCCCNC(=O)CSc1nc2cc(S(=O)(=O)N3CCCCC3)ccc2o1	–	·	–	–	·	·
CCNc1ccc(S(N)(=O)=O)cc1[N+](=O)[O-]	–	–	–	–	–	51.3
SMILES	GLD-1 RNA inh	Mcl1-Bid inh	Bcl-xL primary	MCL1 BIM primary	Mcl-1 Bim block	Mcl1 Noxa PPI
O=C(NC(Cc1ccccc1)C(=O)Oc1ccc2c(C(F)(F)F)cc(=O)oc2c1)OCc1ccccc1 (centres undefined)	65	–	42	41	–	–
COc1cc(NC(=O)COc2ccc(-n3cnnn3)cc2)cc(OC)c1OC	–	·	·	·	·	·
CCCN(Cc1nnc(-c2cccs2)o1)C(=O)c1cccc(S(=O)(=O)N2CCOCC2)c1	–	·	–	–	·	·
Cc1ccc(-n2[nH]c(C)c(C=Nc3ccc(S(=O)(=O)Nc4nccs4)cc3)c2=O)cc1	–	–	–	–	–	–
CCc1nn(C(CC)C(=O)NCc2cccc(OC)c2)c(=O)c2cc3occc3n12 (centres undefined)	–	·	–	–	·	·
Cc1cc(C)nc(NCC(O)COc2ccccc2C)n1 (centres undefined)	–	101	–	–	–	–
COc1cc(C(=O)N(C)CC2CCN(CCc3cccc(C(F)(F)F)c3)CC2)ccc1C	–	·	–	–	·	·
O=C(Nc1ccccc1N1CCOCC1)c1cccs1	–	–	–	–	82	–
CC(C)(C)NC(=O)c1ccc(C(=O)NC(C)(C)C)cc1	·	–	·	·	·	–
O=C(O)c1ccccc1NSc1ccccc1[N+](=O)[O-]	–	–	–	–	51.0	–
CN(C)c1ccc(CC2C(=O)Nc3ccccc32)cc1 (centres undefined)	–	–	46	–	·	–
Cc1ccc(-n2c(C)n[nH]c2=S)cc1C	–	97	–	–	–	–
CS(=O)(=O)c1ccc(Cl)c(NC(=O)COc2ccc3c(c2)CCC3)c1	–	·	–	–	·	·
COc1ccc2[nH]c3c4c(ccc3c2c1)C(=O)C=CC4=O	·	82	·	·	·	98
O=C(NCc1ccccc1CN1CCCC1)c1ccc(Cl)c(N2CCCC2=O)c1	–	·	–	–	·	·
CC1(C)Cc2c(c(-c3ccco3)nc3sc4c(NCCN5CCOCC5)ncnc4c23)CO1	–	–	–	–	–	63
O=C(O)CCCN1C(=O)/C(=C/c2ccc(-c3nc4ccccc4s3)o2)SC1=S	–	53	–	–	–	102
CCCOc1cccc(CN2CCCCC2c2cccnc2)c1 (centres undefined)	–	70	–	–	–	–
O=C(Nc1ccc(N2CCCC2)cc1)c1ccccc1F	–	–	–	–	–	82.4
CC(C)NC(=O)Cn1cc(S(=O)(=O)N2CCCC2)c(S(=O)(=O)N2CCCC2)c1	–	·	–	–	·	·
CCN1C(=O)/C(=C2\C=Cc3cc(C)ccc3N2CC)OC1=S	–	–	–	–	–	–
O=C(/C=C/c1ccc(Br)o1)NCc1ccccc1	–	–	–	–	–	72.3
CNC(=O)C(=O)NCCN1CCN(C(=O)c2ccc([N+](=O)[O-])cc2)CC1	–	91	–	–	–	–
O=S(=O)(c1ccccc1)N(CC1CO1)c1cc(Cl)ccc1Cl (centres undefined)	–	·	–	–	·	·
C[C@@]12C(=O)N(Cc3ccc(F)cc3)CC(=O)N1[C@H]1c3cc(Cl)ccc3OC[C@@H]1[C@@H]2c1ccccc1	–	·	·	·	·	·
SMILES	GLD-1 RNA inh	Mcl1-Bid inh	Bcl-xL primary	MCL1 BIM primary	Mcl-1 Bim block	Mcl1 Noxa PPI
CSCCOC(=O)c1[nH]c2c(c1C)C(=O)CC(c1ccco1)C2 (centres undefined)	–	–	–	–	–	58
O=C(O)C1Nc2c(O)cccc2C2C=CCC12 (centres undefined)	–	86	62	90	–	115
COc1cc(/C=C/C(=O)O)cc(S(=O)(=O)N2CCN(S(=O)(=O)c3ccc(Cl)cc3)CC2)c1OC	–	·	–	–	·	·
Cc1ccc(OCC(=O)NNc2c3ccccc3nc3ccccc23)cc1	–	62	–	–	–	51
O=C(Nc1ccc(S(=O)(=O)N2CCCCC2)cc1)c1ccc(Cl)nc1	–	·	·	·	·	·
N#Cc1ccccc1OCC(=O)Nc1nnc(C2CC2)s1	–	·	–	–	·	·

Screening data as filed in PubChem BioAssay.
